An excerpt weighted towards active compounds, which were near 2.3% of everything screened.
Mcl1 Bid PPI – Mcl-1/Bid interaction inhibition; TR-FRET Mcl-1/Bid-Dy647 peptide binding, 1536-well; inhibition, % at 21.7 µM; 0.97% of 220,000 active; AID 1021;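 active means compounds that cut the binding signal by more than half at the single screening dose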;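 further: His-tagged Mcl-1 with europium anti-His antibody binding Bid BH3 peptide; 0% = Mcl-1 plus peptide wells and 100% = peptide-only wells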
MCL1 BIM primary – inhibitors of human MCL1 binding to BIM-BH3 peptide; inhibition, % at 10.9 µM; Q07820; GST-MCL1 / FITC-Bim-BH3 fluorescence polarization; 0.68% of 320,000 active;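 active means inhibition above the mean inhibition of all tested compounds plus 3 SD, set per campaign, cut at about 40% in these data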;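 further: 0% = DMSO wells and 100% = unlabeled Bim-BH3 peptide control; higher means more loss of mP so more displacement of Bim peptide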
Bim-Mcl-1 – inhibitors of Bim-Mcl-1 interaction, human. Bead-based flow cytometry, Bim peptide-Mcl-1 binding. inhibition, % at 10 µM. 0.1% of 190,000 active. AID 1009; in the data active means inhibition above about 40%;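 further: 0% = no compound tracer wells and 100% = peptide blocker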
Mcl1-Noxa inh – disrupts binding of human Mcl-1 to Noxa peptide; Q07820; TR-FRET Mcl-1/Noxa peptide binding, 2 h; inhibition, % at 21.7 µM; 1.5% of 220,000 active; AID 1022;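 active means compounds that cut the protein-peptide binding signal by more than 50% relative to plate controls in a single-dose test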;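 further: His-tagged Mcl-1 with rhodamine Noxa BH3 peptide and terbium anti-His antibody; 0% = Mcl-1 plus Noxa peptide wells and 100% = peptide-only wells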
Bcl-xL primary – inhibitors of human Bcl-xL; AID 2129; 0.7% of 320,000 active; inhibition, % at 10.9 µM; Q07817; GST-Bcl-xL / FITC-Bim BH3 peptide fluorescence polarization;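 active means inhibition above the mean of all tested compounds plus 3 SD, cutoff set per campaign, cut at about 30% in these data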;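 further: 0% = DMSO wells and 100% = unlabeled Bim-BH3 peptide competitor; inhibitors lower millipolarization by displacing the labeled peptide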
GLD-1 TGE inh – GLD-1-TGE RNA interaction inhibition (C. elegans) | Q17339 | purified GLD-1 + fluorescein TGE RNA, fluorescence polarization | inhibition, % at 5.96 µM | 0.44% of 320,000 active;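 active means percent inhibition above a per-plate cutoff, the plate mean of test compounds plus 3 SD, cut at about 30% in these data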;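 further: 0% = DMSO wells with GLD-1 and probe and 100% = wells lacking GLD-1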
Target sequence (Q17339 whole entry, looked up): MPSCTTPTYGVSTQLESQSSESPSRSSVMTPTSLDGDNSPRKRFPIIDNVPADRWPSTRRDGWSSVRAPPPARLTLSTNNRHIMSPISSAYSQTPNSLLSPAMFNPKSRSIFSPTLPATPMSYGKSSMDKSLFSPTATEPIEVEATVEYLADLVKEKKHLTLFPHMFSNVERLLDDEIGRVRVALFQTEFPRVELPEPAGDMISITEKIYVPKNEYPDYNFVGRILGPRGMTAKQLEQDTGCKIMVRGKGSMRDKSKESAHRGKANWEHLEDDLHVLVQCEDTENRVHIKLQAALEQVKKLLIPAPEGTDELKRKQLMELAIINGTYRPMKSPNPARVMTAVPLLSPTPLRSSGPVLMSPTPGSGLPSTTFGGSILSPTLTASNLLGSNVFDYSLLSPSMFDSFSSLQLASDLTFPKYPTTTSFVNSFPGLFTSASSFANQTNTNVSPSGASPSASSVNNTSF
Active calls of the source: *; i = inactive; · = not tested or not shown.

SMILES	Mcl1 Bid PPI	MCL1 BIM primary	Bim-Mcl-1	Mcl1-Noxa inh	Bcl-xL primary	GLD-1 TGE inh
Cc1ccnc(NC(c2ccncc2)c2c(C)[nH]c3ccccc23)c1 (stereo unspecified)	51*	8	-4	35	8	3
CC(C)c1nc2sc3c(=O)[nH]c(=S)[nH]c3c2c2c1CCC2	11	·	0	81*	·	·
CC(C)c1ccc(NC2CCCN(C(=O)c3cnsn3)C2)cc1 (stereo unspecified)	·	2	·	·	3	2
Cc1ccccc1N1CCN(C(=O)C2CCC(=O)N(C3CCCC3)C2)CC1 (stereo unspecified)	·	0	·	·	1	-1
COc1cccc(/C=N/NC(=O)C(=O)N2CCCCCC2)c1O	·	8	·	·	9	1
N#Cc1cc2cc3c(cc2nc1N1CCCCC1)OCCO3	-7	6	0	6	8	-3
Cc1ccc(-c2cc(C(=O)NN3CCOCC3)c3cc(Br)ccc3n2)o1	1	10	1	57*	7	5
COc1ccc(Cn2c(CCC(=O)NCc3ccco3)nc3cccnc32)cc1	-44	-3	-3	65*	0	-5
CCCOc1ncnc2c1[nH]c1ccc(OC)cc12	-2	0	·	12	11	-1
O=C(Cn1cnc2ccccc2c1=O)Nc1ccc(S(=O)(=O)N2CCOCC2)cc1	-17	5	-2	11	3	3
COC(=O)c1ccc(/C=N/NC(=O)c2ccc3nc[nH]c3c2)cc1	·	7	·	·	9	-5
O=C(COC(=O)CC(c1ccccc1)c1ccccc1)Nc1cccc(F)c1	8	-6	-7	5	0	5
COc1ccc(/C=C(\C#N)C(=O)Nc2cccc3ncccc23)cc1OC	-38	18	·	55*	17	0
CCOc1c(C)cnc2c1c(=O)n(Cc1ccc(Cl)cc1)c(=O)n2C	·	5	·	·	2	10
COC(=O)CCC(=O)OC1(C)C(=O)C=C2C=C(C3CC3)N(c3cccc(C#N)c3)C=C2C1=O (stereo unspecified)	-66	43*	·	1	47*	31
Cc1ccc(S(=O)(=O)CCNC(=O)Cc2ccccc2)cc1	96*	-1	-2	-2	5	5
CCOC(=O)c1c(C)[nH]c(C(=O)COC(=O)c2ccc([N+](=O)[O-])o2)c1C	·	·	·	·	·	10
C[C@H](CO)N1C[C@H](C)[C@@H](CN(C)S(C)(=O)=O)Oc2ccc(NC(=O)CCC(F)(F)F)cc2C1=O	·	·	·	·	·	10
Clc1ccc(OCCN2CCCCC2)c(Cl)c1	75*	4	2	35	1	-1
Cn1c(=O)c2c(nc(CN3CCN(Cc4ccccc4)CC3)n2Cc2ccccc2)n(C)c1=O	-12	·	0	13	·	·
Cc1ccc(C(=O)NCC(c2ccc(F)cc2)N2CCOCC2)cc1 (stereo unspecified)	-8	-15	·	-10	-5	8
CC12CCC(C(=O)Nc3ccccc3-n3cccc3)(CC1=O)C2(C)C (stereo unspecified)	76*	7	-3	-2	6	-2
O=c1cc(O)c2sc(Nc3ccc(F)c(Cl)c3)nc2[nH]1	-94	-25	3	53*	-11	-22
O=C1C(=Cc2cccn2-c2ccccc2)C(=O)c2ccccc21	73*	42*	4	102*	41*	105*
COc1ccc(OC(=O)c2ccncc2)cc1	99*	7	0	6	6	3
SMILES	Mcl1 Bid PPI	MCL1 BIM primary	Bim-Mcl-1	Mcl1-Noxa inh	Bcl-xL primary	GLD-1 TGE inh
CCN1/C(=C/C=C/C=C/c2sc3ccccc3[n+]2CC)Sc2ccccc21	i	140*	·	-252	128*	-32
CC(=O)Nc1ccc(S(=O)(=O)N2CCC(N3CCCCC3)CC2)cc1	·	7	·	·	3	-6
CN1CCc2ccc(NC(=O)c3ccc(C(F)(F)F)cc3)cc2C1	·	5	·	·	1	0
O=Cc1[nH]c2ccccc2c1N(C(=O)CCl)c1ccc([N+](=O)[O-])cc1	-60	2	·	92*	4	1
O=C(N/N=C/c1ccncc1)c1cccc(N/N=C/c2ccncc2)c1	-2	-5	4	13	-3	-9
Cc1cc2nc(-c3cccnc3SCC(=O)NCc3ccco3)[nH]c2cc1C	-33	25	0	73*	13	8
O=C(C1CCN(S(=O)(=O)c2ccc(-n3cnnn3)cc2)CC1)N1CCCCC1	·	1	·	·	0	2
O=C(CC1Nc2cccc3cccc(c23)NC1=O)Nc1ccccc1 (stereo unspecified)	-48	30	-4	54*	20	10
CCOc1ccccc1-n1nnnc1SCC(=O)NC(=O)NCc1ccco1	-83	4	2	53*	-2	-4
CCOC(=O)Cc1csc(SCC(=O)N(CC(C)C)c2c(N)n(Cc3ccccc3)c(=O)[nH]c2=O)n1	·	-4	·	·	3	1
CCCCC[C@@H]1C=C(C(=O)O)[C@H](c2ccc(OC)c(OC)c2)N1S(=O)(=O)c1ccc(C)cc1	·	·	·	·	·	4
Nc1cc(OCC(F)(F)F)cc([N+](=O)[O-])c1	-36	-1	-2	0	6	-3
COc1ccc(C(=S)N2CCCCCC2)cc1	-6	18	41*	15	9	5
CCCC1c2ccc(C)n2CCN1C(=O)Nc1ccc(F)cc1 (stereo unspecified)	-27	37	-8	-2	46*	15
CCOC(=O)Cc1csc(NC(=O)c2sc3nc4c(C)cc(C)cc4cc3c2N)n1	27	-4	-4	64*	26	-8
COc1ccc(N2CCC(CNC(=O)Nc3ccc(OC)cc3OC)C2)cc1 (stereo unspecified)	-86	-2	-2	90*	12	-9
CN1CCc2c(sc3c2C(=O)NC(c2ccco2)N3)C1 (stereo unspecified)	-24	40	-1	24	38*	9
CCN(Cc1nc2ccccc2c(=O)[nH]1)C(=O)CN1C(=O)NC2(CCCCC2C)C1=O (stereo unspecified)	·	2	·	·	5	6
CCCOc1ncnc2c1[nH]c1ccccc12	-18	-1	0	86*	8	0
c1ccc2c(SCc3cn4ccccc4n3)nncc2c1	9	1	-2	0	54*	3
Cc1cc(NC2C3CC4CC(C3)CC2C4)n2nnnc2n1 (stereo unspecified)	76*	2	0	27	1	8
Cn1cc(-c2ccccc2C(=O)O)c(=O)c2cc(Cl)ccc21	·	4	·	·	2	1
CN(C)c1ccc(C(CNS(=O)(=O)c2ccc(F)cc2)c2c[nH]c3ccccc23)cc1 (stereo unspecified)	-48	1	-2	31	1	2
Cc1ccc(O)c(N=Cc2cc(Cc3ccccc3)cc([N+](=O)[O-])c2O)c1	-89	·	-1	56*	·	·
CNC(=O)NC1CCCc2ccccc21 (stereo unspecified)	3	-4	-2	92*	1	4

Assay outcomes (PubChem BioAssay)
